Laboratory results reported in PubChem BioAssay AID2462 (Broad Institute, 2010).
Screen size: about 330,000 compounds; about 220 (0.067%) were called active. What follows is part of a selection rich in actives, with near analogues and random picks from the rest. Values without a mark were called inactive.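 The calls were made as follows: active = over half of replicate activation scores above 10%, or exactly half above 10 with the replicate mean above 10; inconclusive = replicate mean below 10 yet half the replicates above 10; inactive = over half of replicates below 10.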

Experiment: inducers of caspase signal in A1-primed MEFs – cell-based, luminescence, HTS, A1 inhibitor project, primary screen (AID 2462)
Conditions: MEF A1-2A-BIM cells, Caspase-Glo 3/7 luminescence, 3 h; hits give high values; percent of clofoctol response, vehicle zero; concentration not given here

Row | Structure (SMILES) | caspase activation
1 | O=c1c(-c2ccccc2Cl)c[nH]n1-c1ccccc1 | -1.88%
2 | COc1cccc(NC(=O)CN(C)C(C)C(=O)Nc2ccc(C#N)cc2)c1 (centres undefined) | 0.554%
3 | Cc1cccc(NS(=O)(=O)c2ccc(C)c(C(=O)NCC(c3ccccc3)N(C)C)c2)c1 (centres undefined) | 1.2%
4 | Cc1c(Cl)cccc1NC(=O)CSc1ccc(-c2cccnc2)nn1 | 0.424%
5 | CC(C)(O)C#Cc1ncc(C(F)(F)F)cc1Cl | 0.0403%
6 | COC(=O)[C@H]1Cc2cnoc2C[C@]1(C)C(=O)O | -0.157%
7 | CCOC(=O)c1c(-c2cccc(N)c2)cn2ccccc12 | 0.104%
8 | CC1=C(C(N)=O)C(c2sccc2C)n2nnnc2N1 (centres undefined) | -0.851%
9 | NC1=NC(=O)C(Cc2cccc(Cl)c2)S1 (centres undefined) | -0.108%
10 | COc1ccc(CNC(=O)CN2CCC(n3nnc4cc(F)ccc43)CC2)cc1 | -0.421%
11 | O=c1cc(CN2CCN(c3cccc(Cl)c3)CC2)c2cc3c(cc2o1)CCCC3 | 0.443%
12 | CCC(C)NC(=O)N[C@@H](CCSC)C(=O)O (some centres undefined) | 0.604%
13 | Cc1cc(NC(=O)CSc2nnc(-c3ccco3)n2N)no1 | -0.817%
14 | CCOC(=O)c1sc(N)c(C#N)c1COC(=O)C1=COCCO1 | 0.458%
15 | CC(=O)N(CN1C(=O)C2C3C=CC(C3)C2C1=O)c1cccc(Cl)c1 (centres undefined) | 0.192%
16 | CC(C)N(C(=O)CN1CCN(S(=O)(=O)c2ccc(Br)s2)CC1)C(C)C | 1.33%
17 | CCC(C)N(C(=O)COC(=O)C1C(C(=O)OC)=C(C)NC(C)=C1C(=O)OC)C1CCS(=O)(=O)C1 (centres undefined) | -0.124%
18 | COc1ccc(C2C(C#N)=C(N)Oc3cc(N)ccc32)cc1OC (centres undefined) | 0.292%
19 | COC(=O)C(=Nc1ccccc1)/C(C(=O)C(=O)N(C)c1ccccc1)=C(\O)c1ccc(Cl)cc1 | -1%
20 | O=S(=O)(Nc1ccc(-c2ccc(N3CCOCC3)nn2)cc1)c1cc(Cl)ccc1Cl | 0.476%
21 | O=[N+]([O-])/C=C/c1ccc2c(ccn2Cc2ccccc2)c1 | 9.93% (active)
22 | O=C(NC1CCCCC1)C1CCC(CNS(=O)(=O)c2ccccc2)CC1 (centres undefined) | 0.134%
23 | Cc1ccc(-n2c(SCC(=O)Nc3ncc(Cl)cc3Cl)nc3ccccc32)cc1 | 0.221%

Row | Structure (SMILES) | caspase activation
24 | O=C1Nc2c(Br)cc(Br)cc2C1(O)N1CCOCC1 (centres undefined) | -1.16%
25 | CC(C)CC(=O)c1c[nH]c(C(=O)NCc2ccccc2)c1 | 6.29% (active)
26 | Cc1ccc(CNC(=O)CCS(=O)(=O)c2ccc3c(c2)CC(C)N3C(=O)C2CC2)o1 (centres undefined) | 3.53%
27 | COc1ccc(S(=O)(=O)N(C)C[C@H]2Oc3ccc(NS(=O)(=O)c4cccs4)cc3CC(=O)N([C@H](C)CO)C[C@H]2C)cc1 | -0.719%
28 | CC1CCCN(C(C(=O)Nc2ccc(C(C)C)cc2)c2ccc3c(c2)OCO3)C1 (centres undefined) | -0.471%
29 | CC(=O)Nc1ccc(Sc2ccccc2C(=O)N2CCCC2)cn1 | 0.126%
30 | Cc1ccc(S(=O)(=O)N2CCN(C(=O)CN3C(=O)NC(C)(c4ccc(Cl)cc4)C3=O)CC2)c(C)c1 (centres undefined) | -0.688%
31 | CC(=O)Nc1ccc(C(=O)OCC(=O)Nc2ccc([N+](=O)[O-])cc2C(F)(F)F)cc1 | 0.347%
32 | COc1ccc(OCC(=O)NN2Cc3ccccc3C2=N)cc1 | 1.26%
33 | CN(Cc1c(F)cccc1Cl)C(=O)CNC(=O)c1ccc2c(c1)OCO2 | -0.444%
34 | O=C(N/N=C/c1cccc(OCc2ccccc2)c1)c1ccc(Br)o1 | 0.285%
35 | Cc1ccc(-n2ncc3c2CC(C)(C)CC3NC(=O)Cc2c(C)noc2C)cc1 (centres undefined) | 1.06%
36 | Cc1ccc(-n2[nH]c(C)c(/C=N/NC(=O)c3cccc([N+](=O)[O-])c3)c2=O)cc1C | -4.49%
37 | O=C(NCCN1CCN(C(=O)c2cccc([N+](=O)[O-])c2)CC1)C(=O)NCc1ccc(Cl)cc1 | -0.117%
38 | COc1cc(-c2nnc(NC(=O)C3=COCCO3)o2)cc(OC)c1OC | 0.457%
39 | N#Cc1c(-c2ccc(F)cc2)cc(C2CC2)nc1SCC(=O)c1cccs1 | -0.105%
40 | Cc1ccc(CC2C(=O)N(c3ccc(F)cc3)C(=O)C2C)cc1 (centres undefined) | 0.618%
41 | CCC1(C(=O)c2ccccc2)C(c2cccc([N+](=O)[O-])c2)C1(C(=O)OC)C(=O)OC (centres undefined) | -0.612%
42 | COc1ccc(N2C(=O)/C(=C\c3ccco3)N=C2SCC(N)=O)cc1Cl | -0.66%
43 | COc1ccc(CNC(=O)c2ccc(NS(=O)(=O)c3ccc4[nH]c(=O)[nH]c4c3)cc2)cc1OC | -0.468%
44 | CCCc1cc(C(=O)Nc2ccc(Cl)cn2)cs1 | -8.84%
45 | CCOC(=O)c1c(NC(=O)CCCN2CCOCC2)sc2c1CC(C)(C)OC2 | -0.683%
46 | CCOC(=O)CSC1=N/C(=C/c2ccc(-n3cncn3)cc2)C(=O)N1C(C)=O | 8.99% (active)

Row | Structure (SMILES) | caspase activation
47 | CCOc1ccc(Br)cc1S(=O)(=O)Nc1ccc(S(=O)(=O)Nc2cc(C)on2)cc1 | 1.21%
48 | CCc1ccc(OCC2c3cc(OC)c(OC)cc3CCN2C(C)=O)cc1 (centres undefined) | 0.768%
49 | CCOC(=O)c1cnc(-n2nc(C)cc2C)nc1NNc1cc(C)nc(-c2ccccc2)n1 | -0.244%
50 | COc1cc2c(cc1NC(=O)CN1CCN(S(=O)(=O)c3ccc(F)cc3)CC1)oc1ccccc12 | -0.105%
51 | COc1ccc(C2CC(=O)C=C(NCC3CCCO3)C2)cc1 (centres undefined) | 1.09%
52 | Cn1c(C(=O)O)ccc1S(=O)(=O)N(Cc1ccccc1)Cc1ccccc1 | -0.442%
53 | CCn1ncc(CNC(=O)C2(C)CC2(Br)Br)c1C (centres undefined) | -0.282%
54 | Cc1c(C(=O)NNC(=O)c2ccncc2)oc2ccccc12 | -1.06%
55 | COCCNc1ccc(-c2n[nH]c(=O)c3ccccc23)cc1[N+](=O)[O-] | -1.33%
56 | O=[N+]([O-])C(=c1ccc2c(c1)N1C3=C(CCCC3)CC3CCCCC31N=2)[N+](=O)[O-] (centres undefined) | 6.39% (active)
57 | COCCn1c(N)c(NCc2ccccc2)c(=O)[nH]c1=O | -0.132%
58 | COc1ccc(C(=O)NCc2ccc(Cl)cc2)cc1S(=O)(=O)N1CCCC1 | -0.377%
59 | Cc1ccc(C(C[N+](=O)[O-])c2c(C)cc3ccccn23)cc1 (centres undefined) | 1.62%
60 | COc1cc2c(cc1NC(=O)COC(=O)/C=C/c1ccccc1)oc1ccccc12 | 8.52% (active)
61 | CCS(=O)(=O)c1cc([N+](=O)[O-])c(Sc2ccccc2N)s1 | 1.52%
62 | Cc1ccc(/C=C/C(=O)OCC(=O)NCc2ccc(Cl)cc2)o1 | -0.527%
63 | Cc1ccc(-n2ncc3c2CC(C)(C)CC3NC(=O)CCc2cnn(C)c2)cc1 (centres undefined) | 0.222%
64 | O=C(c1ccc(F)cc1)c1c[nH]c(C(=O)NCc2cccnc2)c1 | 0.0496%
65 | CN(C)C(=O)Cn1c(=O)n(S(=O)(=O)c2ccccc2)c2ccccc21 | -0.645%
66 | O=C1CC(Cc2ccccc2)C(=O)N1c1ccc(Cl)cn1 (centres undefined) | -0.386%
67 | O=C1c2ccccc2NC(c2ccccn2)N1NS(=O)(=O)c1ccccc1 (centres undefined) | 1.93%
68 | CC1CCc2[nH]c3ccc(C(=O)N(C)CC(=O)Nc4cccc(F)c4)cc3c2C1 (centres undefined) | 0.268%
69 | COC(=O)c1ccc(COc2ccc(/C=N/NC(=O)C(=O)Nc3ccc(OC)cc3)cc2OC)o1 | 0.365%

Row | Structure (SMILES) | caspase activation
70 | Cc1ccc2oc(C(=O)N3CCN(C)C[C@@H]3C(C)C)c(C)c2c1 | -0.346%
71 | COc1ccc(NC(=O)/C(Cl)=C(/Cl)S(=O)Cc2ccc(C)cc2)cn1 (centres undefined) | 7.8% (active)
72 | FC(F)(F)c1ccnc(Oc2ccc(C3=NCCS3)cc2)c1 | -5.34%
73 | Cc1ccc(C(=O)Nc2nnc(C3=COCCO3)o2)cc1C | 44.6% (active)
74 | C/C(=C/C(=O)N1CCN(C)CC1)C(=O)O | 0.653%
75 | CN(C(=O)CSc1nnc(N)s1)c1c(N)n(Cc2ccccc2)c(=O)[nH]c1=O | 0.167%
76 | COc1ccc(-c2n[nH]c3c2CN(C(=O)c2ccc(F)cc2)CC3)cc1 | 1.44%
77 | CCCS(=O)(=O)N1CCN=C1SCc1cccc(F)c1 | -0.156%
78 | CN(C)c1ccc(Nc2c3c4c(cccc4n(C)c2=O)C(=O)c2ccccc2-3)cc1 | -0.124%
79 | CCOCCn1[nH]c2ccccc2c1=O | -0.169%
80 | Cn1c(CCCOc2ccc(Cl)cc2Cl)n[nH]c1=S | -0.629%
81 | COc1ccc(Nc2ccc([N+](=O)[O-])cn2)cn1 | -0.342%
82 | O=C1CCCc2nn(-c3ccccc3)nc21 | -0.0976%
83 | COc1cc(C2C(N3C(=O)c4ccccc4C3=O)C(=O)N2c2ccc(C)c(C)c2)cc(OC)c1OC (centres undefined) | 0.266%
84 | CC(NC(=S)Nc1ccccc1)C1COc2ccccc2O1 (centres undefined) | -0.247%
85 | COc1ccc(CCNC(=O)CN(C)S(=O)(=O)c2ccc3nc(C)sc3c2)cc1OC | -2.31%
86 | COc1ccc(CNC(=O)c2cc(C(=O)C3CC3)c[nH]2)cc1 | -0.0151%
87 | Nc1ccccc1SC(C[N+](=O)[O-])c1ccccc1 (centres undefined) | 9.45% (active)
88 | O=C(CCc1nnc2ccc(NCc3ccccc3Cl)nn12)NCC1CCN(C2CCCC2)C1 (centres undefined) | -0.323%
89 | COc1ccc(N2CCN(C(=O)CCSCc3ccccc3F)CC2)cc1 | -0.325%
